Laboratory results reported in the supplement of paper PMC12669032.
A number with no mark means an inactive call.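 Rule for the calls: active = AUC reduced over 20% with Padj below 0.05 in at least 2 of 3 replicates; inactive = otherwise.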

Legend:
Roseburia intestinalis = assay: growth AUC relative to DMSO control (median of replicates) (fraction); higher = more growth (less inhibition), active = hit call of the paper; conditions: 20 µM; 24 h
How it was run: (§1)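 Gut bacteria were grown singly in mGAM at 37 °C without oxygen, from OD600 0.05, alongside 20 µM compound in 1% DMSO, and OD600 was read each hour for 24 h. Area under the growth curve was normalised to the median of solvent-only wells per plate, or to row and column medians on the industrial chemical plate. The minimum OD was set to 0 beforehand, and the reported value is the median of three biological replicates grown on separate days.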

Streptococcus salivarius = assay: as above; conditions: 20 µM; 24 h
How it was run: as §1

CCOC(=O)C(SP(=S)(OC)OC)c1ccccc1 (centres undefined)
growth AUC (Roseburia intestinalis): 1.03
growth AUC (Streptococcus salivarius): 1

CC(=O)CC(c1ccco1)c1c(O)c2ccccc2oc1=O (centres undefined)
growth AUC (Roseburia intestinalis): 0.975
growth AUC (Streptococcus salivarius): 0.989

N#Cc1nn(-c2c(Cl)cc(C(F)(F)F)cc2Cl)c(N)c1S(=O)(=O)C(F)(F)F
growth AUC (Roseburia intestinalis): 0.965
growth AUC (Streptococcus salivarius): 0.548 (active)

CCN(C(=O)n1nnn(-c2ccccc2Cl)c1=O)C1CCCCC1
growth AUC (Roseburia intestinalis): 0.938
growth AUC (Streptococcus salivarius): 0.971

CC1(C)C(C=C(Cl)Cl)C1C(=O)OC(C#N)c1ccc(F)c(Oc2ccccc2)c1 (mixture of isomers)
growth AUC (Roseburia intestinalis): 0.916
growth AUC (Streptococcus salivarius): 0.974

O=C(Nc1ccccc1)Nc1cnns1
growth AUC (Roseburia intestinalis): 0.918
growth AUC (Streptococcus salivarius): 0.891

CCOC(=O)N(C)C(=O)CSP(=S)(OCC)OCC
growth AUC (Roseburia intestinalis): 1.03
growth AUC (Streptococcus salivarius): 1

CC1(C)C(C=C(Cl)Cl)[C@@H]1C(=O)O[C@@H](C#N)c1ccc(F)c(Oc2ccccc2)c1 (some centres undefined)
growth AUC (Roseburia intestinalis): 0.916
growth AUC (Streptococcus salivarius): 1

OC(Cn1cncn1)(c1ccc(F)cc1)c1ccccc1F (centres undefined)
growth AUC (Roseburia intestinalis): 0.966
growth AUC (Streptococcus salivarius): 1.01

CCOC(=O)COc1cc(-c2nn(C)c(OC(F)F)c2Cl)c(F)cc1Cl
growth AUC (Roseburia intestinalis): 0.973
growth AUC (Streptococcus salivarius): 0.993

COP(=S)(OC)SCN1C(=O)c2ccccc2C1=O
growth AUC (Roseburia intestinalis): 0.901
growth AUC (Streptococcus salivarius): 0.979

CCOP(=S)(OCC)Oc1cc(Cl)c(Br)cc1Cl
growth AUC (Roseburia intestinalis): 0.948
growth AUC (Streptococcus salivarius): 0.958
